aSyn 5UTR act: Activators via SNCA 5'UTR binding, MLPCN. AID 1814. alpha-synuclein 5'UTR reporter, activators screen. 7.1% of 300,000 active. activity score, % (tested at 7.5 µM), hits read low; in the data active means activity score below about -60%
Active calls of the source: *. The list is a sample of the results.

SMILES | aSyn 5UTR act
O=c1c2c3c(sc2ncn1/N=C/c1ccc([N+](=O)[O-])o1)CCCC3 | -89*
O=C(NCc1ccco1)c1cc(-c2ccccc2)on1 | -161*
Cc1ccc(C(=O)O/N=C(\N)Cc2cccs2)c(Cl)c1 | -73*
COc1ccnc(CSC(N)=Nc2cccc(C(F)(F)F)c2)c1 | -81*
CCOC(=O)c1sc(NC(=O)c2cc3c(s2)CCC(C)C3)nc1C (configuration not stated) | -101*
C/C(CC(C)C)=N\NC(=O)Nc1ccccc1 | -69*
N#CC1=C(N)Oc2c(ccc3ccccc23)C1c1cccs1 (configuration not stated) | 110
Clc1ccc(-n2nnc(-c3nccs3)n2)cc1Cl | -92*
O=[N+]([O-])c1cccc(-c2ccc(/C=N/Nc3nc(N4CCCCC4)nc(N4CCCCC4)n3)o2)c1 | 73
Cc1ccc(C(=O)NC(=S)N(C)C2CCCCC2)cc1 | -84*
Oc1ccc(-c2nccc(-c3cccs3)n2)cc1 | -157*
COc1ccc(NC(=O)N2CCCC(c3nc(-c4ccc(OC)cc4)no3)C2)cc1 (configuration not stated) | -94*
O=C(Cc1nc2ccccc2[nH]1)c1ccc([N+](=O)[O-])cc1 | -90*
Cc1occc1C(=O)O/N=C(\N)c1ccc(Cl)cc1 | -71*
Cc1cc(C)cc(OCCn2nnc3ccccc32)c1 | -126*
O=C(NC(=S)Nc1cnc2ccccc2c1)c1ccccc1 | -171*
CCOC(=O)CSc1nc(-c2ccc3c(c2)OCO3)ccc1C#N | -113*
CCOc1ccc(/C=C/c2nc(C#N)c(NCCCOC)o2)cc1 | -150*
Cc1ccc(OCc2ccc(Br)cc2)c([N+](=O)[O-])n1 | -141*
CC(C)(C)c1ccc(C(=O)N/N=C/c2cccc(Cl)c2)cc1 | -89*
Cc1ccc(C2=CC(c3cccs3)n3nnnc3N2)cc1 (configuration not stated) | -187*
CCN(CC)CCOC(=O)C(Cc1ccco1)Cc1cccc2ccccc12 (configuration not stated) | 104
Nc1nc(Nc2ccccc2F)sc1C(=O)c1ccccc1 | -188*
Cc1csc(NC(=O)c2sccc2C)n1 | -68*
COC(=O)C1(C)CCC(C(=O)Nc2ccccc2)C1(C)C (configuration not stated) | 62
SMILES | aSyn 5UTR act
N#Cc1ccc(-c2ccc(Cl)cc2)nc1SCC(=O)c1cccc(Cl)c1 | -81*
Cc1nc2ccccc2n1-c1nc(-c2ccco2)cc(C(F)(F)F)n1 | 90
CCCCC(=O)N1CCN(c2nc3ccc(Cl)cc3s2)CC1 | -148*
O=C(/C=C/c1ccccc1F)c1ccoc1 | -68*
COc1ccc2oc(=O)c(-c3nnc(NCc4ccco4)s3)cc2c1 | -253*
CC(=O)N/C(N)=N/c1nc(=O)c2ccccc2s1 | -99*
CC(=O)Nc1cccc(C(=O)/C=C/c2ccc(Br)cc2)c1 | -76*
CC(=O)Nc1cc(C)c2nc(NC(C)=O)sc2c1 | -90*
O=C(CSc1n[nH]c(-c2ccccn2)n1)Nc1cccc(Cl)c1 | 86
Cc1ccc(C(C)C)c(OCc2ccc(C(=O)N/N=C/c3cccc(O)c3O)cc2)c1 | 108
O=c1c(Br)c(N2CCCC2)cnn1-c1ccccc1 | -138*
CCOc1ccccc1-c1nc(-c2cccc(Br)c2)no1 | -135*
Cc1ccc2nc3sc(C(=O)N4CCOCC4)c(N)c3cc2c1 | 100
Cc1ccc(O)c(NC(=O)c2ccc3c(c2)C(=O)N(CC(C)C)C3=O)c1 | -112*
CCOc1ccc2c(c1)c(N=O)c(O)n2C | -65*
O=C1c2ccccc2C(=O)c2c1oc(C(F)(F)F)c2C(=O)c1ccccc1 | 101
COc1cccc(Oc2nnnn2-c2ccccc2)c1 | -180*
Cc1cccc(NC(=O)c2ccc(NCC3CCCO3)c([N+](=O)[O-])c2)c1 (configuration not stated) | -64*
O=C(CNC(=O)c1ccc(F)cc1)c1ccc(Cl)cc1 | -168*
Cc1ccc(C(=O)Nc2ccnc(-c3cccnc3)n2)cc1 | -269*
O=C(CSc1ccccc1)Nc1nc2ccccc2[nH]1 | -132*
COc1ccc(C)cc1Nc1c2c(nc3ccccc13)CCC2 | 68
Cc1cccc(-c2nc(C#N)c(N3CCCCC3)o2)c1 | -187*
Cc1ccc(Cn2ccc(=O)c(Cc3c(Cl)cccc3Cl)c2C)cc1 | 51
N/C(=N\OC(=O)c1ccco1)c1ccc(Br)cc1 | -200*
SMILES | aSyn 5UTR act
OCCN=c1cc(-c2ccccc2)oc2ccc(Cl)cc12 | -199*
Cn1c2c(c(=O)[nH]c1=O)C(c1ccc(O)cc1)C1=C(N2)c2ccccc2C1=O (configuration not stated) | -67*
COc1cc(SC)ccc1C(=O)Nc1ccc2c(c1)CCC2 | -119*
O=C(NC1CCCC1)c1ccc([N+](=O)[O-])s1 | -153*
CCC(=O)NC(c1ccc(OC)cc1)c1cc(Cl)c2cccnc2c1O (configuration not stated) | 81
O=C(Nc1ccc2nc3n(c(=O)c2c1)CCCC3)c1ccccc1F | -67*
COc1cccc(C(=O)OCC(=O)c2c[nH]c3ccccc23)c1O | -105*
Cc1ccccc1NC(=O)C(=O)Nc1ccccc1C | -143*
O=C(NCCCN1CCc2ccccc2C1)Nc1ccc(Cl)cc1 | -110*
Cc1nn(Cc2ccc(Cl)cc2)c(C)c1NC(=O)c1cc(-c2ccc3c(c2)OCO3)on1 | 61
CC1CCCCN1CCCNC(=O)c1ccc2nc(N3CCCCC3)sc2c1 (configuration not stated) | -326*
CCOC(=O)N1CCN(C(=O)c2cc(COc3ccc(F)cc3F)on2)CC1 | -65*
CCc1nnc(NC(=O)CSc2ccc(-c3ccc(-n4cccn4)cc3)nn2)s1 | -98*
COc1ccc(OCC(=O)Nc2cccc(-c3nc4ccccc4o3)c2)cc1 | -151*
Cc1ccc(CSc2nc3ccncc3[nH]2)cc1 | 73
CCCC/C(=N\NC(=O)c1ccc(Br)o1)c1ccccc1 | -69*
COC(=O)c1ccc(NC(=S)Nc2ccccn2)cc1 | -171*
O=C(NC1CCCCC1)N1CCc2ccccc2C1 | -85*
C(=C\c1ccccc1)/C=N/N1CCN(c2ccccn2)CC1 | -153*
Cc1ccc(-c2cc(C(=O)Nc3cc(C)ccc3C)[nH]n2)c(O)c1 | -86*
CC(=O)n1c2c(c3ccccc31)OC(N)=C(C#N)C2c1ccc(C(C)C)cc1 (configuration not stated) | -118*
Cc1nc(NC(=O)c2ccc(Br)s2)sc1C(=O)N(C)C | -122*
Cc1ccc(N2C(=O)[C@@H]3Cc4ccccc4CN3C2=O)cc1 | -71*
Cc1cc(C(=O)N/N=C/c2ccc(C)s2)n[nH]1 | -97*
CCOc1ccc(NC2=C(Cl)C(=O)N(Cc3ccccc3)C2=O)cc1 | -119*
SMILES | aSyn 5UTR act
O=C(Nc1cccc(C(F)(F)F)c1)c1scc2c1OCCO2 | -73*
CCCC(=O)c1ccc(N2CCCCCC2)c(F)c1 | -137*
COc1ccc(-c2nnc(NC(=O)c3ccc(S(=O)(=O)N4COCC4(C)C)cc3)o2)cc1 | 76
O=C(c1ccccc1)c1cc2cc(Cl)ccc2[nH]1 | -169*
COc1ccccc1NCC(=O)N/N=C(\C)c1cccs1 | -92*
Cc1ccc2ncc(NC(=O)c3ccc(F)cc3)c(=O)n2c1 | -139*
COc1cccc(NC(=O)C2Cc3ccccc3CN2C(=O)c2ccco2)c1 (configuration not stated) | -94*
O=C(CCl)NC(Cc1ccccc1)c1ccccc1 (configuration not stated) | 60

Screens deposited in PubChem BioAssay by Broad Institute.
